Measurements taken from PubChem BioAssay (NCATS).
Results filed as inconclusive are left out. Entries that show only a call come without a potency. Active and inactive are the calls of the source. Calls come from the whole dose curve; as a rule, active = well fitted curve in the direction sought with a large enough effect; inconclusive = small, poorly fitted or top-dose-only effect, or another doubt; inactive = no such curve, though single readings can be large; an effect the other way counts as inactive or inconclusive.

Key:
[1] = Quantitative High-Throughput drug screen in 47 multiple myeloma cell lines against the NCATS MIPE library collection: KMM1_JCRB cell viability assay (AID 1918960); note: nearly all actives have a fitted effect of over 30% in size
Procedure, shortened: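 Here, 48 h treatment with MIPE 4.0 agents at 37 °C preceded an ATP luminescence read. Plating density was 500 cells per well.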

[2] = Quantitative High-Throughput drug screen in 47 multiple myeloma cell lines against the NCATS MIPE library collection: KHM11_PLB cell viability assay (AID 1918962); note: nearly all actives have a fitted effect of over 35% in size
Procedure, shortened: (§1)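 Primary qHTS used for cherry-picking: cells at 500/well, library compounds for 48 h (37C, 5% CO2), luminescent ATP assay.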

[3] = Quantitative High-Throughput drug screen in 47 multiple myeloma cell lines against the NCATS MIPE library collection: JIM3_ECACC cell viability assay (AID 1918963; note: nearly all actives have a fitted effect of over 35% in size)
Procedure, shortened: as §1

[4] = Quantitative High-Throughput drug screen in 47 multiple myeloma cell lines against the NCATS MIPE library collection: INA6_PLB cell viability assay (AID 1918965; note: nearly all actives have a fitted effect of over 55% in size)
Procedure, shortened: (§2)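 We plated 500 myeloma cells per well, pinned in MIPE 4.0 compounds, and incubated for 48 hours at 37C. ATP was then quantified with CellTiter-Glo, with DMSO and media-only wells defining 100% and 0%.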

[5] = Quantitative High-Throughput drug screen in 47 multiple myeloma cell lines against the NCATS MIPE library collection: H1112_PLB cell viability assay (AID 1918967; note: nearly all actives have a fitted effect of over 30% in size)
Procedure, shortened: as §1

[6] = Quantitative High-Throughput drug screen in 47 multiple myeloma cell lines against the NCATS MIPE library collection: Karpas25_ECACC cell viability assay (AID 1918968; note: nearly all actives have a fitted effect of over 35% in size)
Procedure, shortened: as §1

[7] = Quantitative High-Throughput drug screen in 47 multiple myeloma cell lines against the NCATS MIPE library collection: KMS27_JCRB cell viability assay (AID 1918970); note: nearly all actives have a fitted effect of over 30% in size
Procedure, shortened: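 Luminescent ATP read-out (CellTiter-Glo, 5 min at room temperature) after 48 h compound exposure of 500 KMS27_JCRB cells per well; DMSO wells define full viability and media-only wells zero.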

[8] = Quantitative High-Throughput drug screen in 47 multiple myeloma cell lines against the NCATS MIPE library collection: KMS12PE_JCRB cell viability assay (AID 1918972); note: nearly all actives have a fitted effect of over 30% in size; for viability: series mostly up to about 46 µM
Procedure, shortened: as §2

[9] = Quantitative High-Throughput drug screen in 47 multiple myeloma cell lines against the NCATS MIPE library collection: KMS20_JCRB cell viability assay (AID 1918973); note: nearly all actives have a fitted effect of over 45% in size
Procedure, shortened: as §1

[10] = Quantitative High-Throughput drug screen in 47 multiple myeloma cell lines against the NCATS MIPE library collection: KMS26_JCRB cell viability assay (AID 1918975); note: nearly all actives have a fitted effect of over 45% in size
Procedure, shortened: (§3)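 Myeloma cell lines, 500 cells per well, exposed to MIPE 4.0 library compounds for 48 h at 37C, 5% CO2. Viability from ATP by CellTiter-Glo luminescence; normalised to DMSO (100%) and media-only (0%) wells.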

[11] = Quantitative High-Throughput drug screen in 47 multiple myeloma cell lines against the NCATS MIPE library collection: NCIH929_DSMZ cell viability assay (AID 1918978); note: nearly all actives have a fitted effect of over 35% in size
Procedure, shortened: (§4)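 Plated at 500 cells per well, myeloma lines received MIPE 4.0 compounds by pin tool. Following 48 h culture at 37 °C, CellTiter-Glo luminescence gave viability relative to DMSO and media-only controls.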

[12] = Quantitative High-Throughput drug screen in 47 multiple myeloma cell lines against the NCATS MIPE library collection: OCIMY1_PLB cell viability assay (AID 1918979); note: nearly all actives have a fitted effect of over 35% in size; for viability: series mostly up to about 46 µM
Procedure, shortened: as §4

[13] = Quantitative High-Throughput drug screen in 47 multiple myeloma cell lines against the NCATS MIPE library collection: JJN3_DSMZ cell viability assay (AID 1918966; note: nearly all actives have a fitted effect of over 50% in size)
Procedure, shortened: as §1

[14] = Quantitative High-Throughput drug screen in 47 multiple myeloma cell lines against the NCATS MIPE library collection: MM1S_ATCC cell viability assay (AID 1918980); note: nearly all actives have a fitted effect of over 45% in size
Procedure, shortened: as §4

[15] = Quantitative High-Throughput drug screen in 47 multiple myeloma cell lines against the NCATS MIPE library collection: MM1R_ATCC cell viability assay (AID 1918981); note: nearly all actives have a fitted effect of over 35% in size
Procedure, shortened: as §4

[16] = Quantitative High-Throughput drug screen in 47 multiple myeloma cell lines against the NCATS MIPE library collection: JIM1_ECACC cell viability assay (AID 1918964)
Procedure, shortened: as §1

[17] = Quantitative High-Throughput drug screen in 47 multiple myeloma cell lines against the NCATS MIPE library collection: KMS12BM_JCRB cell viability assay (AID 1918971); note: nearly all actives have a fitted effect of over 35% in size
Procedure, shortened: as §3

[18] = Quantitative High-Throughput drug screen in 47 multiple myeloma cell lines against the NCATS MIPE library collection: MOLP8_DSMZ cell viability assay (AID 1918977); note: nearly all actives have a fitted effect of over 45% in size
Procedure, shortened: as §4

[19] = Quantitative High-Throughput drug screen in 47 multiple myeloma cell lines against the NCATS MIPE library collection: MMM1_PLB cell viability assay (AID 1918976); note: nearly all actives have a fitted effect of over 35% in size
Procedure, shortened: as §4
Potency is the fitted concentration of half-maximal effect.

Structure (SMILES)	Potency [1]	Potency [2]	Potency [3]	Potency [4]	Potency [5]	Potency [6]	Potency [7]	Potency [8]	Potency [9]	Potency [10]	Potency [11]	Potency [12]	Potency [13]	Potency [14]	Potency [15]	Potency [16]	Potency [17]	Potency [18]	Potency [19]
CC(=O)CC(c1ccccc1)c1c(O)c2ccccc2oc1=O (stereo not drawn)	inactive	inactive	inactive	inactive	inactive	inactive	inactive	inactive	inactive	inactive	inactive	inactive							
CC(C)(C#N)c1cc(Cn2cncn2)cc(C(C)(C)C#N)c1	inactive	inactive	inactive	inactive		inactive	inactive		inactive	inactive	inactive	inactive	2.35 µM (active)	inactive	inactive				
COc1ccccc1OCC(O)COC(N)=O (stereo not drawn)	inactive	inactive	inactive	inactive		inactive	inactive			inactive	inactive					inactive	inactive	inactive	
CC1=CC(=O)c2ccccc2C1=O	inactive		23.5 µM (active)	8.33 µM (active)	20.9 µM (active)					10.5 µM (active)	9.35 µM (active)		13.2 µM (active)	18.7 µM (active)		inactive			
O=C(N[C@H](CO)[C@H](O)c1ccc([N+](=O)[O-])cc1)C(Cl)Cl	inactive	inactive	inactive	inactive	inactive		inactive			inactive	inactive	inactive	inactive	inactive			inactive	inactive	
COC(=O)Nc1nc2ccc(Sc3ccccc3)cc2[nH]1	1.18 µM (active)		0.833 µM (active)	0.743 µM (active)				0.833 µM (active)		18.7 µM (active)	8.33 µM (active)	3.32 µM (active)	10.5 µM (active)	2.09 µM (active)	4.18 µM (active)	0.833 µM (active)	2.35 µM (active)	13.2 µM (active)	
CC(=O)[C@H]1CC[C@H]2[C@@H]3CC=C4C[C@@H](O)CC[C@]4(C)[C@H]3CC[C@]12C	inactive	inactive	inactive		inactive	inactive					inactive	inactive		inactive					
CCOC(=O)[C@H](CCc1ccccc1)N[C@H]1CCc2ccccc2N(CC(=O)O)C1=O	18.7 µM (active)	37.2 µM (active)	20.9 µM (active)	14.8 µM (active)	23.5 µM (active)		9.35 µM (active)	8.33 µM (active)	5.9 µM (active)		26.4 µM (active)	23.5 µM (active)	23.5 µM (active)	8.33 µM (active)		9.35 µM (active)	29.6 µM (active)	18.7 µM (active)	
Cc1cc(NS(=O)(=O)c2ccc(N)cc2)no1	inactive	inactive	inactive	inactive	inactive	inactive	inactive		inactive	inactive		inactive		9.35 µM (active)		inactive	inactive	inactive	
CCc1c2c(nc3ccc(OC(=O)N4CCC(N5CCCCC5)CC4)cc13)-c1cc3c(c(=O)n1C2)COC(=O)[C@]3(O)CC	0.935 µM (active)	1.48 µM (active)		0.469 µM (active)	1.32 µM (active)	2.64 µM (active)		0.526 µM (active)		0.166 µM (active)	16.6 µM (active)			1.32 µM (active)	1.05 µM (active)		0.264 µM (active)	0.148 µM (active)	
CC(N)C12CC3CC(CC(C3)C1)C2 (stereo not drawn)	inactive		inactive	inactive			inactive	inactive		inactive	inactive	inactive	inactive	inactive	inactive	inactive		inactive	
CNC(=O)c1cc(Oc2ccc(NC(=O)Nc3ccc(Cl)c(C(F)(F)F)c3)cc2)ccn1	2.96 µM (active)	11.8 µM (active)	10.5 µM (active)	13.2 µM (active)	9.35 µM (active)	6.62 µM (active)	3.32 µM (active)				10.5 µM (active)		23.5 µM (active)	3.72 µM (active)	20.9 µM (active)				
N=C(N)c1ccc(OCCCCCOc2ccc(C(=N)N)cc2)cc1	5.26 µM (active)	3.32 µM (active)		3.72 µM (active)			inactive						16.6 µM (active)	16.6 µM (active)	18.7 µM (active)	inactive	5.9 µM (active)	5.26 µM (active)	14.8 µM (active)
Cn1nnc2c(C(N)=O)ncn2c1=O	inactive	inactive	inactive		inactive	inactive	inactive	inactive	inactive	inactive	inactive	inactive	inactive		inactive	inactive		inactive	
CC(C)C[C@H](NC(=O)[C@H](CCc1ccccc1)NC(=O)CN1CCOCC1)C(=O)N[C@@H](Cc1ccccc1)C(=O)N[C@@H](CC(C)C)C(=O)[C@@]1(C)CO1	0.001 µM (active)	0.001 µM (active)	0.0235 µM (active)	0.001 µM (active)		0.001 µM (active)	0.001 µM (active)			0.0132 µM (active)	0.001 µM (active)		0.0074 µM (active)	0.0023 µM (active)	0.0037 µM (active)	0.0074 µM (active)	0.0053 µM (active)	0.0019 µM (active)	
CC1=C(C(=O)O)N2C(=O)[C@@H](NC(=O)C(N)c3ccccc3)[C@H]2SC1 (stereo partly drawn)	inactive	inactive	0.0017 µM (active)		inactive	inactive		inactive			inactive	inactive			inactive				
